# High-throughput results from PubChem BioAssay.
# PINK1 modulator – PINK1 expression modulation | PINK1 immunofluorescence, high-content cytometry, 24 h | Potency, µM (series often up to 76.6 µM), without a hit: at the top dose activation (PINK1 increase), hits mostly activators | 410,000 compounds, 0.2% hits; active = well fitted activation curve with a large enough effect; inconclusive = small, poorly fitted or top-dose-only effect; cell line not stated here; note: potency is the fitted concentration of half-maximal effect; % of control where 0% means no effect; nearly all actives have a fitted effect of over 65% in size
#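 Decision-based qHTS: stable cells, 24 h exposure to five compound concentrations, CCCP as control. Fixed cells stained for PINK1 plus nuclear, mitochondrial and cell markers, cytometer read.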
# SW480 rereplic – inducers of DNA re-replication in SW480 colon cancer cells | SW480 DNA re-replication, Hoechst DNA content imaging, 48 h | Potency, µM (series often up to 46.1 µM), for the others: at the highest dose re-replication activation, usual class: activators | 340,000 compounds, 1.8% hits | AID 624297; note: potency is the fitted concentration of half-maximal effect; % of control where 0% means no effect; nearly all actives have a fitted effect of over 55% in size
#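 Image-based read-out: total Hoechst fluorescence of nuclei (405 nm excitation, 500-530 nm emission), with hits raising the fraction of high-intensity nuclei. SW480 colon cells incubated 48 hr with compounds at 37 C.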
# IL1B secr inh – inflammasome signaling inhibition, IL-1 beta readout | 360,000 compounds, 4.7% hits | activity change, % at 57.5 µM | THP-1 LPS/ATP IL-1B secretion, AlphaLISA, 16 h; stronger effect = lower value; in the data active = activity change below about -50%; inconclusive = mostly about -30% to -49%; note: % is set by controls: 0 for no effect and ±100 for the full control effect
#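 THP-1 cells pretreated 1 hr with compounds (up to 57.5 uM final), then stimulated with LPS (250 ng/mL final) plus ATP (1.25 mM final); secreted IL-1B measured by AlphaLISA after 16 hr, decreased signal indicating inhibition.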
# ATXN viability – cell viability loss in ATXN counter-screen; S2 cells (HEK-293 line with an ATXN2-luciferase reporter) viability, CellTiter-Fluor protease fluorescence, 24 h; Potency, µM (doses to about 56.7 µM), usual class: cytotoxic; 400,000 compounds, 0.49% hits; AID 651635; note: potency is the fitted concentration of half-maximal effect; nearly all actives have a fitted effect of over 40% in size
# MCF10A rerep – DNA re-replication induction in MCF 10a cells. MCF 10A DNA re-replication, Hoechst nuclear intensity, 48 h. 350,000 compounds, 2.9% hits. Potency, µM (top dose mostly 46.1 µM), for inactives: top-dose activity, positive = re-replication, most hits filed as activators; note: potency is the fitted concentration of half-maximal effect; % of control where 0% means no effect; nearly all actives have a fitted effect of over 50% in size
# ATXN2 expr inh – inhibitors of ATXN2 expression. HEK-293 ATXN2-luciferase reporter, luminescence, 24 h. Potency, µM (top dose mostly 57 µM), for the others: at the top dose activity change, negative = inhibition, hits mostly inhibitors. 360,000 compounds, 0.72% hits. AID 1745845; note: potency is the fitted concentration of half-maximal effect; % is set by controls: 0 for no effect and ±100 for the full control effect; nearly all actives have a fitted effect of over 55% in size
#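 ATXN2-luciferase reporter cells (luciferase flanked by upstream and downstream ATXN2 gene portions) were treated 24 h at 37 °C with compounds at up to 57 uM. SteadyGlo luminescence gave expression; GF-AFC fluorescence gave viability.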
# The depositor's hits bear a star; i = inactive; ? = inconclusive; · = not tested or not shown; [ ] = another dose, or the depositor's remark. Compounds with a hit are over-represented: about 7.1% of the library has one in this group of screens. Unless noted, calls come from the whole dose curve; as a rule, active = well fitted curve in the direction sought with a large enough effect; inconclusive = small, poorly fitted or top-dose-only effect, or another doubt; inactive = no such curve, though single readings can be large; an effect the other way counts as inactive or inconclusive.
SMILES,PINK1 modulator,SW480 rereplic,IL1B secr inh,ATXN viability,MCF10A rerep,ATXN2 expr inh
CCCCC(=NCCc1c(C)[nH]c2ccc(OC)cc12)C1=C(O)CC(c2ccccc2)CC1=O (centres undefined),3%,7.3µM*,9,?,2.6µM*,1%
O=c1c2ccccc2ncn1Cc1ccc(Cl)c(Cl)c1,19%,23%,0,?,1.2µM*,-29%
CCOc1ccc2nc(NC(=O)C3CCCO3)sc2c1 (centres undefined),2%,-4%,?,i,-4%,4%
Cc1ncc(Cc2ccccc2)c(C2CCN(S(=O)(=O)C[C@]34CC[C@H](CC3=O)C4(C)C)CC2)n1,0%,·,·,?,·,·
CCC(=O)NC1=C(Cl)C(=O)C(NC(=O)CC)=C(Cl)C1=O,0%,13%,-86*,·,?,·
CCCN(CCC)C(=O)c1nn(C)c2c1CSc1ccc(C)cc1-2,2%,·,·,?,·,-6%
Cc1cccc(NC(=O)c2cc(NC(=O)c3ccco3)ccc2N2CCCCC2)c1,?,16%,-9,i,12µM*,-1%
Cc1ccc(OCC(=O)Nc2nonc2-c2ccc(C)c(C)c2)cc1C,1%,·,·,i,·,-11%
Nc1ccccc1C=C1Cc2ccccc2C1=O,-1%,-7%,10,i,14%,100%
COc1ccc(C(=O)NCC(=O)OCCOc2ccc(Cl)cc2)cc1OC,1%,2%,-56*,i,4%,8%
O=C(C1CCCN(S(=O)(=O)c2ccc(Br)cc2)C1)N1CCN(Cc2ccccc2)CC1 (centres undefined),-1%,6%,-52*,i,15%,-25%
O=C(Nc1nc(-c2ccccn2)cs1)c1cc2ccccc2o1,6%,?,75,i,?,-19%
CCn1nc(C)cc1C(=O)NCC1Cc2cc(C)cc(-c3ccccc3C(=O)OC)c2O1 (centres undefined),1%,·,·,i,·,·
CCc1nc2c(OCc3cc(Cl)cc(Cl)c3)cccn2c1N(C)C(=O)c1ccccc1F,?,·,-58*,?,·,0%
CCc1nc2ccc(C(=O)NC3CCN(Cc4ccccc4)CC3)cn2c1N(C)Cc1cccs1,0%,·,-52*,?,·,-2%
NNC(=O)Nc1cccc(C(F)(F)F)c1,0%,-4%,17,i,-6%,-5%
COC(=O)N/N=C/c1ccc([N+](=O)[O-])s1,-2%,?,-17,i,-8%,-28%
COc1cc(NS(=O)(=O)c2ccc(OC)c(C)c2C)c(OC)cc1Cl,3%,5.6µM*,-4,i,?,?
Cn1nc(C(F)(F)F)c(/C=N/OC(=O)c2ccccc2)c1SCc1ccccc1Cl,-2%,16µM*,?,?,18µM*,-36%
CCCCCCn1c(=O)n2n(c1=O)[C@@H]1CN(S(=O)(=O)c3ccc(C)cc3)C[C@]1(O)[C@@H](OC(=O)Nc1c(C)noc1C)C2,3%,·,-5,i,·,1%
Cc1ccc(-n2nc3ccc(N)cc3n2)cc1C,11%,16µM*,11,i,16µM*,·
CN(C)CCn1c2ccccc2c2nc3ccc([N+](=O)[O-])cc3cc21,-2%,?,·,i,13%,3.2µM*
Cc1cc(Nc2cccc([N+](=O)[O-])c2)c2ccccc2n1,1%,-27%,0,i,?,-12%
O=C(NCc1cccnc1)c1cnn(-c2nccc(-c3cccs3)n2)c1C1CC1,-1%,·,·,i,·,·
CCN(CC)c1ccc(C(=C2C=CC(=[N+](CC)CC)C=C2)c2ccc(S(=O)(=O)O)cc2S(=O)(=O)[O-])cc1,2%,-4%,-94*,?,-4%,?
SMILES,PINK1 modulator,SW480 rereplic,IL1B secr inh,ATXN viability,MCF10A rerep,ATXN2 expr inh
COc1ccccc1N(Cc1ccccc1)S(=O)(=O)c1cccc(C(=O)Nc2ccc(C(C)=O)cc2)c1,10%,-1%,42,i,12%,14%
O=C(N/N=C/c1ccc(O)cc1O)c1ccc(CN2C(=O)c3cccc4cccc2c34)cc1,-1%,?,119,?,?,?
CCOc1ccccc1NC(=O)Cn1nnc(C(=O)NCc2ccco2)c1N,1%,?,22,i,0.13µM*,-21%
CCc1ccc(NC(=O)Cn2c(-c3cncs3)nc3ccccc32)cc1,-1%,·,·,·,·,·
O=C(Nc1ccc(Cc2ccncc2)cc1)c1ccc(Cl)c([N+](=O)[O-])c1,-1%,-4%,-73*,?,?,-19%
CC1=CC(=O)C=CC1=Nc1ccc(N(C)C)cc1,-1%,·,-121*,?,·,?
N#CCSc1n[nH]c2nc3c(c(=O)n12)C1(CCCCC1)Cc1ccccc1-3,0%,?,-26,i,16µM*,4%
COc1cc(C(=O)NCCc2csc(-c3ccc(Cl)cc3)n2)cc(OC)c1OC,2%,·,·,·,·,20µM*
COc1c(Br)cc(C(N)=O)cc1OCc1ccccc1,0%,0%,19,?,?,·
COc1ccc(NC(=O)N(C)[C@H]2C[C@H]3c4[nH]c5ccc(-c6ccc(OC)cc6)cc5c4CCN3C[C@H]2[C@H](C)O)cc1,?,·,?,·,·,22µM*
O=C(Cc1ccc(Cl)cc1)Nc1ccc(N2CCN(C(=O)c3ccco3)CC2)c(Cl)c1,0%,4%,-68*,i,?,-37%
CCCCCCC(=O)N(O)C1CC(=O)N(c2ccc(C)cc2)C1=O (centres undefined),·,?,-4,·,?,·
CC(=O)c1c(C)[nH]c(C(=O)Nc2ccc(C)c(S(=O)(=O)Nc3ccc(C)cc3C)c2)c1C,22%,16µM*,-4,?,12µM*,?
O=c1c2ccccc2sn1-c1cc(S(=O)(=O)N2CCOCC2)ccc1N1CCOCC1,-1%,?,-102*,i,-6%,-14%
CCOC(=O)C(C)(C)N(Cc1ccccc1C)S(=O)(=O)c1ccc(Cl)c([N+](=O)[O-])c1,-2%,?,-97*,i,18µM*,-16%
CC(C)CNC(=O)c1coc(=O)c(Br)c1,·,?,-29,·,21µM*,·
CCc1noc(C)c1C(=O)Nc1nc(-c2ccc(Cl)cc2Cl)cs1,?,13%,?,?,16µM*,-34%
CCOc1cc(-c2nc3ccccc3s2)ccc1O,4%,1.8µM*,?,i,?,58%
